# In PubChem BioAssay AID540308 (The Scripps Research Institute Molecular Screening Center, 2011):
# Hit rate of the full screen: of about 360,000 compounds, about 3,500 (0.97%) were called active. This is one part of a sample in which actives are shown more often than they occur. Values without a mark were called inactive.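 How the source made its calls: active means activation above a per-plate cutoff, the mean activation of sample wells on that plate plus 3 SD (cut at about 8% in these data); inactive means the rest.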
# Target: Melanocortin receptor 4 (Homo sapiens) (UniProt P32245)
# Sequence (P32245 whole entry, looked up): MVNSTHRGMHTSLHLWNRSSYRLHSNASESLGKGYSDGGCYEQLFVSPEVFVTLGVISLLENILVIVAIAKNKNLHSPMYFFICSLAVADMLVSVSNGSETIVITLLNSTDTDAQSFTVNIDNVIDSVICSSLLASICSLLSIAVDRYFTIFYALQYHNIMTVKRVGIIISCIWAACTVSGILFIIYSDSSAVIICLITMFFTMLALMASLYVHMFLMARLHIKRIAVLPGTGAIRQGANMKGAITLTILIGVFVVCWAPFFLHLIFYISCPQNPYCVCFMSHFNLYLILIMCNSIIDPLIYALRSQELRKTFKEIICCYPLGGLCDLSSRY
# Assay: MC4R agonists recruiting beta-arrestin, primary screen, cell-based, luminescence, agonist arm of biased-ligand search (AID 540308)
# Conditions: U2OS MC4R beta-arrestin complementation, at 8.9 µM, hits give high values, percent of melanotan II response, DMSO zero
row,Compound,activation
1,O=C(NCCNc1ccc([N+](=O)[O-])cc1Cl)c1ccccc1F,-1.37%
2,CCc1ccc(Nc2ncc3c(n2)CC(c2ccco2)CC3=O)cc1 (stereo unspecified),9.92% (active)
3,CC(c1ccco1)N(C(=O)Nc1ccccc1)C1CCCCC1 (stereo unspecified),-3.36%
4,Cc1cccc(NC(=O)Nc2cccc(Oc3c(F)c(F)c(F)c(F)c3F)c2)c1,15.8% (active)
5,CC(=O)NC(c1ccccc1)c1nc(-c2ccccc2C)cs1 (stereo unspecified),0.3%
6,CCCNC(=O)C1(C)CCN(C(=O)c2cc(F)ccc2C)C1 (stereo unspecified),-0.94%
7,CC1(C(=O)NCc2ccc3c(c2)OCO3)CCN1C(=O)Cc1cccc2ccccc12 (stereo unspecified),-2.21%
8,Oc1c(Br)cc(/C=N/NC(=S)NCC2CCCO2)cc1Br (stereo unspecified),-1.36%
9,CC1(C(=O)NCc2ccco2)Cc2c(-c3ccc4c(c3)OCO4)ccnc2O1 (stereo unspecified),0.01%
10,O=C(NC(=S)Nc1cccc2c(O)cccc12)c1cccc(Br)c1,30.6% (active)
11,Cc1ccc(S(=O)(=O)N(C)C)cc1NC(=O)COC(=O)c1c(C)noc1C,-0.85%
12,CCCCNc1c(-c2cccc(Sc3ccc(OC)cc3)c2)nc2ccccn12,13.9% (active)
13,CC1(Cc2cccc(C#N)c2)C(=O)Nc2ccc(-c3cccc(C(F)(F)F)c3)cc21 (stereo unspecified),1.34%
14,CC1(C(=O)Nc2cccc3c2CCCC3)CCN1C(=O)CCc1ccc(Cl)cc1Cl (stereo unspecified),1.71%
15,CCN(CC)c1ccc(/C=N/NC(=O)CNC(=O)c2cccs2)cc1,-1.48%
16,COC(=O)C1=C(O)/C(=C/c2ccc(OCC(=O)Nc3ccccc3)cc2)N=C1C,-2.96%
17,COc1ccccc1CNC(=O)c1cc(-c2cc(Cl)ccc2C)n[nH]1,-0.81%
18,COc1ccc(/C=C/C(=O)c2c(O)cc(OC)cc2OC)cc1,-0.69%
19,Cc1cccc(-c2cnc(C(O)c3ccc4ccccc4c3)[nH]2)c1 (stereo unspecified),3.46%
20,CC(=O)Nc1cc(-c2ccc(N3CCN(C)CC3)cc2)cn2c(-c3cccc(C(=O)N(C)C)c3)cnc12,0.62%
21,COc1c(Cl)cc(C(=O)Nc2ccc(Cl)cn2)cc1Cl,10.6% (active)
22,CC1(C(=O)NS(=O)(=O)c2ccccc2)CCN1C(=O)Cc1ccc(-c2ccccc2)cc1 (stereo unspecified),-1.08%
23,CCOC(=O)C1=C(O)/C(=C/c2ccc(OCC(=O)Nc3ccc(C)cc3)cc2)N=C1C,16.8% (active)
24,Cc1c(C#N)c(NC(=O)c2ccccc2)n(Cc2ccccc2)c1C,1.54%
25,Cc1cccc(/C(N)=N/OC(=O)c2ccccc2Cl)c1,-0.56%
26,CC(C)OC(=O)c1ccc(NCc2cc(O)ccc2O)cc1Cl,-0.65%

row,Compound,activation
1,CC(C)Cc1ccc(-c2cc3nc(NCc4cccc(Cl)c4)ccn3n2)cc1,-1.5%
2,COc1cc(C#Cc2ccc3cc(CCCO)oc(=O)c3c2)cc(OC)c1,-2.63%
3,CCCC(=O)N1CCC1(C)C(=O)NCc1ccc(SC)cc1 (stereo unspecified),-2.08%
4,Cc1ccc(-n2c(SCC(=O)Nc3ccc4c(c3)OCO4)nnc2-c2ccccn2)cc1,1.14%
5,O=C(NCc1ccccc1)C1CCCN(S(=O)(=O)c2cccs2)C1 (stereo unspecified),1.44%
6,CCN(CC)c1ncnc2c1ncn2[C@H]1CN(Cc2cccs2)C[C@@H](CO)O1,0.8%
7,COc1ccc(/C=N/NC(=O)Nc2ccc3nsnc3c2)c(OC)c1,13.5% (active)
8,CCCc1cc(C(=O)Nc2ccc(Cl)cn2)cs1,3.75%
9,CCOC(=O)C1(C)CCCN(C(=O)c2ccc(F)c(Cl)c2)C1 (stereo unspecified),-0.39%
10,CC(=O)Oc1ccc(NC(=O)CCC2CCCCC2)c(C(=O)O)c1,0.62%
11,Cc1c(C(=O)N2CCN(c3ccc(F)cc3)CC2)oc2c1C(=O)CCC2,-0.69%
12,Nc1cccc(-c2cncc(N3CCN(Cc4ccccn4)CC3)n2)c1,-0.96%
13,COCCNC(=O)C1(C)CCCN(Cc2cccc(F)c2)C1 (stereo unspecified),-0.59%
14,OC(c1cc(Cl)cc(Cl)c1)c1ncc(-c2ccccc2C(F)(F)F)[nH]1 (stereo unspecified),-0.63%
15,CNC(=S)N/N=C/c1ccc(OCc2ccccc2)c(Br)c1,8.56% (active)
16,C/C(=N\NC(=O)CSc1nc2ccccc2c(=O)n1-c1ccccc1C)c1cccs1,-1.88%
17,Oc1c(Cl)cc(Cl)c(Cl)c1Cc1c(O)c(Cl)cc(Cl)c1Cl,9.22% (active)
18,CC(C)NC(=O)C1(C)CCCCN1Cc1cccc(C(F)(F)F)c1 (stereo unspecified),1.6%
19,O=C(N/N=C/c1ccc(OC(=O)c2ccccc2Cl)cc1)c1ccc(O)cc1,13.4% (active)
20,COc1ccc(S(=O)(=O)Nc2ccc3cn[nH]c3c2)cc1[N+](=O)[O-],-0.37%
21,Cc1cc(C)cc(NS(=O)(=O)Cc2ccccc2)c1,0.25%
22,CC1(C(=O)NS(=O)(=O)c2ccc(Cl)cc2)CCN1C(=O)CC1CCCC1 (stereo unspecified),1.72%
23,CCNC(=O)C1(C)CCCN(Cc2noc(-c3ccccc3OC)n2)C1 (stereo unspecified),0.8%
24,O=C(CSc1nc2ccccc2c(=O)[nH]1)Nc1nc(-c2ccc(Br)cc2)cs1,0.03%
25,Cc1ccc(F)c(S(=O)(=O)NC(=O)C2(C)CCN2C(=O)c2ccco2)c1 (stereo unspecified),0.44%
